Values joined by “and” are separate entries in the source; they are usually repeats but may differ in a detail not shown here. Equal values may be shown once. Results filed as inconclusive are left out. A call without a number means that no potency is given here. A structure can be active in one record and inactive in another. Active and inactive are the calls of the source. Calls follow the shape of the full dose curve.
target: 5-hydroxytryptamine receptor 2A (Homo sapiens) (UniProt P28223); assay: 5-hydroxytryptamine receptor 2A (HTR2A) small molecule antagonists, cell-based qHTS assay (AID 1963586); settings: HTR2A-CHO cells, DOI-induced calcium flux, fluorescence; series mostly up to 61.5 µM; also: nearly all actives have a fitted effect of over 45% in size
Sequence (P28223 whole entry, looked up): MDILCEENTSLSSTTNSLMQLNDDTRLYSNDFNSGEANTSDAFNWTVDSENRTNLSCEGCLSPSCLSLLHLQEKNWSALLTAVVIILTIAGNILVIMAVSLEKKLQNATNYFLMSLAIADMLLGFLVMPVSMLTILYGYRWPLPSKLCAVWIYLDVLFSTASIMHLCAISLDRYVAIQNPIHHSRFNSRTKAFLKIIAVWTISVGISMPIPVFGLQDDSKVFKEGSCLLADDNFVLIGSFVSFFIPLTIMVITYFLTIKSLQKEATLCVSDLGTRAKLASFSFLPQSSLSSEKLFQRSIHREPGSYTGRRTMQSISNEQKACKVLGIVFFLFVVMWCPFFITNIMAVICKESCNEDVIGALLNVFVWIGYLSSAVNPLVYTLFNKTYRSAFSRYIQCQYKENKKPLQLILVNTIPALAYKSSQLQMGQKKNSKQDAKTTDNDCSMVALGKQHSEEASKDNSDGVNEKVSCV
Excerpt: National Center for Advancing Translational Sciences [NCATS]
Division of Preclinical Innovation [DPI]
U.S. Environmental Protection Agency [EPA]
National Institutes of Environmental Health Sciences [NIEHS]
National Toxicology Program [NTP]
U.S. Food and Drug Administration [FDA]
The HTR2A receptor is a subtype of the 5-HT2 receptor that belongs to the serotonin receptor family and is a G protein-coupled receptor (GPCR). The HTR2A-CHO cell line stably expressing human 5-hydroxytryptamine receptor 2A (HTR2A) can be used for screening antagonists of interactions between 5-HT2 and its ligands. The HTR2A-CHO calcium flux assay is a homogeneous fluorescence-based assay for detecting the intracellular calcium level using FDSS kinetic plate reader system.
Tox21 Assay Protocol Summary:
HTR2A-CHO cells were dispensed at 2000 cells/3uL/well in 1536-well black-clear bottom plates using a Multidrop Dispenser. After the assay plates were incubated at a 37 C/5% CO2 incubator for 18 h, 3 uL of Dye Loading Buffer was transferred to the assay plate by a Flying Reagent Dispenser. The assay plates were incubated at 37 C for 1h. For antagonist mode, 23 nL of compounds dissolved in DMSO, positive controls or DMSO only was transferred to the assay plate by a pin tool. After 5 min incubation at room temperature, 1.5 uL of 4-Iodo-2,5-dimethoxy-alpha-methylbenzeneethanamine hydrochloride (DOI) at 4nM was added to each well. The fluorescence intensity in the plates was measured using FDSS 7000EX kinetic plate reader for 3 min at 1 sec intervals.
Potency is read from the fitted curve at half-maximal effect.

| Compound | Potency |
| --- | --- |
| C/C=C(C)/C=C/C=C(C)C | inactive |
| CC(=O)OC/C=C(C)/C=C/C=C(C)/C=C/C1=C(C)CCCC1(C)C | inactive |
| [Na+] | inactive |
| CCCCCC(N)=O | inactive |
| O=S(=O)(O)c1ccc2cc(O)ccc2c1 | inactive |
| O=C1CCc2ccccc2O1 | inactive |
| COC(=O)c1ccccc1 | inactive |
| CCC(C)(O)CCCC(C)C (stereo not given) | inactive |
| Cc1ccc(N)c(S(=O)(=O)O)c1 | inactive |
| CCCCNC(=O)NS(=O)(=O)c1ccc(N)cc1 | inactive |
| Cc1ccc(O)cc1 | inactive |
| OC[C@]1(O)OC[C@@H](O)[C@H](O)[C@@H]1O | inactive |
| COCC(C)N (stereo not given) | inactive |
| O=C(O)/C=C\C(=O)O | 27.5 µM (active) and 3.75 µM (active) and inactive |
| c1cc(-c2ccncc2)ccn1 | inactive |
| CCCCCCCCCCCO | inactive |
| OCC(O)CS (stereo not given) | inactive |
| O=c1oc(=O)c2cc3c(=O)oc(=O)c3cc12 | inactive |
| CC1(C)O[C@@H]2[C@@H](CO[C@@]3(COS(N)(=O)=O)OC(C)(C)O[C@@H]23)O1 | inactive |
| COc1ccc(C(=O)c2ccccc2)c(O)c1 | inactive |

| Compound | Potency |
| --- | --- |
| NC=O | inactive |
| Cc1cc(Cc2ccc(N)c(C)c2)ccc1N | inactive |
| Cc1ccncc1 | inactive |
| CC(=O)[C@H]1CC[C@H]2[C@@H]3CC=C4C[C@@H](O)CC[C@]4(C)[C@H]3CC[C@]12C | inactive |
| O=C(O)Cn1c(=O)n(Cc2ccc(Br)cc2F)c(=O)c2ccc(Cl)cc21 | inactive |
| COCCOCCOCCO | inactive |
| Cc1ccc(N)c([N+](=O)[O-])c1 | inactive |
| CC(=O)Oc1c(C)c(C)c2c(c1C)CC[C@@](C)(CCC[C@H](C)CCC[C@H](C)CCCC(C)C)O2 | inactive |
| CC1(C)NC(=O)NC1=O | inactive |
| C[Si]1(C)O[Si](C)(C)O[Si](C)(C)O[Si](C)(C)O1 | inactive |
| CCCCCCCCCCCC[N+](C)(C)Cc1ccccc1 | 1.3 µM (active) and inactive and 16.3 µM (active) |
| O=C(CC(C(=O)OC1CCCCC1)S(=O)(=O)O)OC1CCCCC1 (stereo not given) | inactive |
| CCCCCCCCCCCCCC(=O)OC(C)C | inactive |
| CCCCOC(=O)c1ccc(O)cc1 | inactive |
| Oc1ccc(Cc2ccccc2O)cc1 | inactive |
| CC(C)=CCCC(C)CCO (stereo not given) | inactive |
| COCC(=O)O | inactive |
| Cc1cc(C)c(O)c(C)c1 | inactive |
| CCCOC(=O)c1ccccc1 | inactive |
| Nc1ccc(Cl)cc1Cl | inactive |
